Screen size: about 310,000 compounds; about 18,000 (5.8%) were called active. Not shown: some 22% with an inconclusive outcome. Calls follow the shape of the dose curve; as a rule, active = well fitted inhibition curve with a large enough effect; inconclusive = small, poorly fitted or top-dose-only effect, or another doubt; inactive = no such curve, though single readings can be large or run the other way. Many of the other results were omitted from the sample, so actives are more common in it than they were.
Assay: Primary qHTS for delayed death inhibitors of the malarial parasite plastid, 48 hour incubation
Settings: P. falciparum luciferase growth in erythrocytes; series mostly up to 28.7 µM; activity change, negative = inhibition: at the top concentration
How it was run: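 Luminescence readout; reporter = integrated firefly luciferase in P. falciparum. RBC culture at 2% hematocrit, 0.1% parasitemia final, 37 C/5% CO2; decreased signal taken as growth inhibition.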
% is scaled to controls: 0 for no effect and ±100 for the full control effect; potency is read from the fitted curve at half-maximal effect.

Structure (SMILES)	activity change, negative = inhibition	Potency
COc1ccc(-c2nc(CS(=O)(=O)CC(=O)NCc3cccc(Br)c3)c(C)o2)cc1	3.55% (inactive)	–
CCOC(=O)c1sc(N)c(C#N)c1COC(=O)C1=COCCO1	-10.8% (inactive)	–
Cc1ccc(-c2c[n+](CC(=O)Nc3ccccc3)c3n2CCC3)cc1	–	7.38 µM (active)
CCN(CC)C(=O)c1nc[nH]c1C(=O)N(C)Cc1ccccc1	51.8% (inactive)	–
O=C(CSc1ccc(-c2ccco2)nn1)Nc1cccc(F)c1	20% (inactive)	–
CCOc1ccc(-n2c(O)c(/C=N/Nc3nc(C)cc(C)n3)c3ccccc3c2=O)cc1	–	4.15 µM (active)
CC1(C)CC(=O)c2ccc(O)cc2O1	-6.62% (inactive)	–
CC1CCCC(C)N1C(=O)CSc1nnnn1C1CCCC1 (centres undefined)	27.6% (inactive)	–
O=C(Nc1ccc(-c2csc(Nc3cccc(C(F)(F)F)c3)n2)cc1)c1cccc(C(F)(F)F)c1	–	9.28 µM (active)
COc1ccc(NC(=S)N2CCC(NC(=O)c3cccc(F)c3)CC2)cc1	6.61% (inactive)	–
COc1ccc(CC(=O)Nc2nc(-c3ccc(F)c(F)c3)cs2)cc1OC	-10.2% (inactive)	–
COc1ccc(C)cc1NC(=S)N1CCOCC1	0.499% (inactive)	–
CC(=O)N1CCCc2cc(S(=O)(=O)N3CCCC(C(=O)N4CCN(c5cccc(Cl)c5)CC4)C3)ccc21 (centres undefined)	–	4.15 µM (active)
O=C(COc1ccccc1)NCCc1nc2ccccc2[nH]1	6.88% (inactive)	–
CCc1cccc(C)c1NC(=O)COC(=O)CNC(=O)c1cccs1	2.83% (inactive)	–
CS(=O)(=O)Nc1ccccc1N=C(c1ccccc1)c1ccccc1	-17.5% (inactive)	–
CN1C/C(=C/c2cccs2)C(=O)/C(=C\c2cccs2)C1	-48.2% (inactive)	–
Cc1cc(C(=O)Nc2nnc(C3CC3)s2)c(C)s1	234% (inactive)	–
CCc1ccc(Oc2coc3cc(O)ccc3c2=O)cc1	62.3% (inactive)	–
CN1CCc2c(sc3c2c(NCc2ccco2)nc2nnnn23)C1	-0.28% (inactive)	–
CN1C(=O)/C(=C/c2ccc(C(=O)NC3CCCC3)cc2)Oc2ccccc21	-20.2% (inactive)	–
Nc1nnc(SCC(=O)NCC(=O)Nc2ccc(F)c(F)c2F)s1	5.81% (inactive)	–
O=C(OCc1nnc(-c2ccccc2)o1)c1cc(=O)[nH]c2ccccc12	-27.5% (inactive)	–
COc1cccc(N2CC(NC(=O)c3ccc4ccccc4c3)CC2=O)c1 (centres undefined)	1.12% (inactive)	–
O=C(CSCc1ccccc1)Nc1ccccc1	56.7% (inactive)	–
CCO[C@H]1OC(C(=O)N2CCCCCCC2)=C[C@@H](c2ccc(C(F)(F)F)cc2)[C@@H]1CCCO	–	3.7 µM (active)

Structure (SMILES)	activity change, negative = inhibition	Potency
CCCCNC(=O)CN1C(=O)NC(Cc2ccccc2)(Cc2ccccc2)C1=O	-9.93% (inactive)	–
CCN(CC)c1ccc(S(=O)(=O)N2CCCCC2)cc1NC(=O)C1=COCCO1	–	13.1 µM (active)
Cc1cccc(N(C(=O)c2ccc(CN3CCOCC3)o2)C(C(=O)NC2CCCCC2)c2ccc(F)cc2)c1 (centres undefined)	7.73% (inactive)	–
CC(NC(=O)CN(C)S(=O)(=O)c1ccc(F)cc1)C1CC2CCC1C2 (centres undefined)	-23.8% (inactive)	–
CCN1CCN(CCNC(=O)c2ccc(/C=C3/Sc4ccccc4N(Cc4cccc(C)c4)C3=O)cc2)CC1	–	11.7 µM (active)
CN(CC(=O)Nc1ccc(Cl)c(C(F)(F)F)c1)C(=O)CCC(=O)c1ccccc1	-24.2% (inactive)	–
Cc1ccc(NC(=O)CSc2sc3c(O)cc(=O)[nH]c3c2C#N)cc1C	15.9% (inactive)	–
Cc1cc(NC(=O)COc2ccccc2C#N)no1	209% (inactive)	–
COc1ccc(NC(=S)NCc2cccs2)c(OC)c1	-9.21% (inactive)	–
COCCNC(=O)COc1ccc(C)c(C)c1	39.1% (inactive)	–
CS(=O)(=O)c1sc2nc(-c3ccccc3)cc(-c3ccccc3)c2c1N	–	4.65 µM (active)
O=C(CCCC(=O)N1CCN(c2cccc(Cl)c2)CC1)c1ccccc1	-4.33% (inactive)	–
COc1ccc(C(=O)NCc2nnc(SCC(=O)Nc3cccc(OC)c3)o2)cc1	15.9% (inactive)	–
Cc1c2cn[nH]c(=O)c2c(C)n1Cc1ccc(F)cc1	–	11.7 µM (active)
Cc1ccc2c(cnn2C(=O)CCC(=O)NC2CCCC2)c1	7.75% (inactive)	–
CCN(CC(=O)NCCc1ccccc1)S(=O)(=O)c1ccccc1	1.84% (inactive)	–
CCOc1ccc(N(C(=O)c2snc(C(N)=O)c2N)C(C(=O)NCC2CCCO2)c2c[nH]c3ccccc23)cc1 (centres undefined)	–	5.22 µM (active)
CCN1CCCC1CNc1ncnc2c1[nH]c1ccc(F)cc12 (centres undefined)	–	2.33 µM (active)
Cc1csc(NC(=O)CSc2nc(=O)cc(N)n2-c2ccc(F)cc2)n1	-0.578% (inactive)	–
O=C(CCS(=O)(=O)c1ccc2c(c1)NC(=O)CS2)NCc1ccccc1Cl	4.89% (inactive)	–
O=C(NCc1cccnc1)C12CC3CC(CC(C3)C1)C2	-8.11% (inactive)	–
COc1ccccc1OCCNC(=O)CCNC(=O)c1ccccc1Cl	2.48% (inactive)	–
O=C(CNC(=O)c1ccccc1Br)NNC(=O)c1cccs1	0% (inactive)	–
CCN(CC(=O)NCCCN1CCOCC1)S(=O)(=O)c1cc(Cl)ccc1Cl	25.9% (inactive)	–
CN(C)CCn1c2c(c(SCC(=O)NCc3ccccc3)nc1=O)CCC2	2.52% (inactive)	–
O=C(NNS(=O)(=O)c1ccc(F)cc1)C1CCCCC1	9.65% (inactive)	–

Structure (SMILES)	activity change, negative = inhibition	Potency
Cc1ccc2nnn(Cc3cccc(C(C)(C)C)c3O)c2c1	–	11.7 µM (active)
CC1CCC(NS(=O)(=O)c2ccc3c(c2)CC(=O)N3)CC1 (centres undefined)	12.2% (inactive)	–
CC(C)Cc1nnc(NC(=O)CCc2ccccc2)s1	-16.9% (inactive)	–
CCCCCNC(=O)C1c2ccccc2Oc2ccccc21	-2.43% (inactive)	–
Cc1ccc(Oc2nc(-c3ccccn3)nc3ccccc23)cc1	–	1.47 µM (active)
CN(NS(=O)(=O)c1cccs1)c1ncc(C(F)(F)F)cc1Cl	9.75% (inactive)	–
CN(C(=O)COC(=O)c1nc(Cl)ccc1Cl)C1CCS(=O)(=O)C1 (centres undefined)	2.04% (inactive)	–
CC(C)CCN1CCN=C1N(C)C	37% (inactive)	–
CN1CCc2nc(SC(C(=O)O)c3ccccc3)c(C#N)c(-c3cccs3)c2C1 (centres undefined)	-13.9% (inactive)	–
NC(=O)c1ccccc1NC(=O)c1ccccc1F	49.4% (inactive)	–
COc1ccccc1N1CCC(N2CCN(CC(C)(C)C)C(CCO)C2)CC1 (centres undefined)	-4.92% (inactive)	–
O=C(NCCCN1CCCC1=O)C(=O)NCC1OCCN1S(=O)(=O)c1ccc(Br)cc1 (centres undefined)	-17.4% (inactive)	–
CCN(CC)S(=O)(=O)c1ccc(-c2cn3ccc(C)cc3n2)cc1	171% (inactive)	–
O=S(=O)(c1ccc(F)cc1)N1CCN(Cc2ccccc2C(F)(F)F)CC1	-6% (inactive)	–
O=C(NCCc1ccccc1Cl)C1CCC(=O)N(CCCc2ccccc2)C1 (centres undefined)	18% (inactive)	–
Cc1ccc(O)c(NC(=S)NC(=O)COc2ccc(Br)cc2)c1	5.89% (inactive)	–
CC(C)c1ccc(Cc2nnc(NCCCO)[nH]c2=O)cc1	-16.3% (inactive)	–
CC(=O)Nc1ccc(NC(=O)C(C)OC(=O)C2CC(=O)N(CCc3ccccc3)C2)cc1 (centres undefined)	-8.33% (inactive)	–
CCc1ccc(NC(=O)N2CCc3ccccc3C2)cc1	13.6% (inactive)	–
COc1ccccc1NC(=O)C1CCN(C(=O)c2ccc(C(C)(C)C)cc2)CC1	-1.27% (inactive)	–
Cc1ccccc1OCCC(=O)OCC(=O)NCCc1ccc(S(N)(=O)=O)cc1	0% (inactive)	–
COC(=O)c1ccc(C(=O)NC2CC(C)(C)Cc3c2cnn3-c2ccc(F)cc2)nc1 (centres undefined)	-23.5% (inactive)	–
CCCCNC(=O)C1CCCN(S(=O)(=O)c2ccc(S(=O)(=O)NCC(C)C)cc2)C1 (centres undefined)	-13.8% (inactive)	–
CCN1C(=O)[C@@H]2[C@@H](c3ccc(-c4ccccc4)cc3)N3CCCC[C@@]3(C(=O)OC)[C@@H]2C1=O	–	9.28 µM (active)
Cc1cc2c(cc1C)[n+](C)cn2CC(O)COCC1CC=CCC1 (centres undefined)	–	2.94 µM (active)
Cn1c(N)c(C(=O)COC(=O)COc2ccc(Cl)cc2)c(=O)n(C)c1=O	20.5% (inactive)	–

Structure (SMILES)	activity change, negative = inhibition	Potency
O=C(Oc1ccc(F)cc1)N1CCOCC1	1.01% (inactive)	–
O=C(NCCc1ccc(F)cc1)c1n[nH]c2ccccc12	62.1% (inactive)	–
Cc1cccc(OCCC(=O)OCc2csc(CC(=O)Nc3ccccc3C)n2)c1	-15.4% (inactive)	–
O=C1N=C(N2CCOCC2)S/C1=C\C=C/c1ccccc1	123% (inactive)	–
CCOc1ccc(NC(=O)COc2ccc(C(=O)N3CCC(C(N)=O)CC3)cc2OC)cc1	46.2% (inactive)	–
CCCc1cc(=O)oc2c(C)c(OCC(=O)NCc3ccccn3)ccc12	4.08% (inactive)	–
Cc1cc(Cl)ccc1C(=O)C1CCCN(C(=O)c2nonc2C)C1 (centres undefined)	-4.57% (inactive)	–
COc1ccc(S(=O)(=O)N2CCC(C(=O)N3CCCC3)CC2)cc1C	10.6% (inactive)	–
NC(=O)C1CCN(C(=O)c2cn(-c3ccccc3)nc2-c2cccnc2)CC1	20.7% (inactive)	–
COc1ccc(CCNC(=O)COC(=O)C2CC2C)cc1 (centres undefined)	-4.46% (inactive)	–
COc1cc(OC)cc(-c2c(-c3cccs3)c3cc(-c4ccc(OC)cc4F)ccc3n2C)c1	–	13.1 µM (active)
O=C(NCCCn1ccnc1)Nc1ccc(Cl)cc1Cl	-10.3% (inactive)	–
CN(C)CCNC(=O)c1[nH]nc2c1CCc1ccccc1-2	44.2% (inactive)	–
CNC(=O)NC(=O)C(C)N1CCN(C/C=C/c2ccccc2)CC1 (centres undefined)	-4.98% (inactive)	–
COc1ccc(NC(=O)CSc2nc(C)cs2)cc1	29.2% (inactive)	–
O=C(Cn1ccc2cc(S(=O)(=O)N3CCCC3)ccc21)NCc1ccccc1	-5.75% (inactive)	–
CCOC(=O)c1ccccc1NS(=O)(=O)c1ccc(OC)cc1	-12.7% (inactive)	–
Cn1c(=O)c2c(ncn2CC(COCc2ccccc2Cl)OCc2ccccc2Cl)n(C)c1=O (centres undefined)	–	8.28 µM (active)
O=C(N/N=C/c1c[nH]c2ccccc12)c1ccccc1O	-19.7% (inactive)	–
CC[N+](C)(CC)CCC[n+]1c(-c2ccccc2)c2cc(N)ccc2c2ccc(N)cc21	–	1.85 µM (active)
CCN1/C(=C\c2ccc3ccccc3[n+]2CC)Sc2cc(C)ccc21	–	1.17 µM (active)
Cc1cc2oc(=O)cc(CN3CCN(Cc4ccccc4)CC3)c2cc1C	-7.77% (inactive)	–
CCN1CCN(C(=O)C2CCCN(S(=O)(=O)c3ccc(OC)c(OC)c3)C2)CC1 (centres undefined)	4.01% (inactive)	–
CN(C)c1nccc(NCc2ccccc2)c1C#N	12.3% (inactive)	–
O=C(O)c1cc([N+](=O)[O-])c(Nc2cccc3ccccc23)c([N+](=O)[O-])c1	27.2% (inactive)	–
COc1ccc(C(=O)ON=C2c3ccccc3-c3ccccc32)cc1OC	22.3% (inactive)	–

— PubChem BioAssay AID504832 (National Center for Advancing Translational Sciences (NCATS), 2011)
